# Compound activity (PubChem)
# KCNQ2 enhance = enhances the rat KCNQ2 potassium channel; O88943; CHO-K1 KCNQ2, FluxOR thallium flux fluorescence; stronger effect = higher value; B-score at 10 µM; actives 0.54% (n = 310,000);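 active means fluorescence ratio B-score at least 3 SD of library B-scores, with initial fluorescence B-score within 3 of them, cut at about 5.3 in these data; same plate scores as AID 2156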;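 further: B-score of peak minus minimum over baseline fluorescence ratio after K+ and Tl+ stimulus; positive B-score means potentiation of KCNQ2 with more thallium influx and brighter signal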
# KCNQ2 inh = KCNQ2 (rat) channel inhibition; actives 1.1% (n = 310,000); B-score at 10 µM; AID 2156; CHO-K1 KCNQ2, FluxOR thallium flux, 20 min; stronger effect = lower value;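 active means fluorescence ratio B-score at most minus 3 library SDs, with starting brightness B-score within 2 library SDs, cut at about -5.5 in these data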
# Kir21 confirm = confirmation of mouse Kir2.1 potassium channel inhibitors. shares compounds with KCNQ2 enhance. Kir2.1-expressing cells, FluxOR thallium flux fluorescence; stronger effect = lower value. Tl flux remaining, % of negative control (stronger effect = lower value), % at 10 µM. actives 41% (n = 2,300);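 active means Primary-screen hit whose thallium flux fell at least 3 control SD below untreated wells in both duplicates, with normal baseline fluorescence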;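 further: 0% = blank wells without stimulus and 100% = stimulated no-compound controls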
# HEK293 ctr = counter-screen for Kir2.1 inhibitors: effect in parental HEK293 cells | shares compounds with KCNQ2 enhance | FluxOR thallium flux fluorescence; 0% = unstimulated blank wells | FluxOR signal as % of negative control (100 = no effect), % at 10 µM | actives 19% (n = 2,300);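 active means dye signal at least 3 control SD above or below untreated wells in both duplicates, raw fluorescence within 3, either direction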;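 further: percent is based on the flux ratio of peak minus minimum fluorescence over baseline F0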
# CHO-K1 ctr = alters thallium flux in parental CHO-K1 cells, KCNQ2 counter-screen | shares compounds with KCNQ2 enhance | FluxOR thallium flux fluorescence; zero = vehicle mean+3SD, 100% = vehicle-minus-blank window | activity increase over 3SD of controls, % at 10 µM | actives 43% (n = 1,200) | AID 2282;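 active means signal rise of at least 3 SD above the untreated control mean, in both duplicate wells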;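 further: counter screen of KCNQ2 potentiator hits so any rise reflects channel-independent effects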
# KCNQ1 sel pot = tests whether KCNQ2 potentiators also act on human KCNQ1. activation over 3SD threshold, % at 10 µM. actives 28% (n = 1,200). AID 2283. CHO KCNQ1 stable, FluxOR thallium flux fluorescence; beyond 3SD, as % of vehicle-control signal. shares compounds with KCNQ2 enhance;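 active means fluorescence ratio rise of at least 3 SD of vehicle wells above their mean, in both replicate wells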;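 further: 0% = vehicle mean plus 3 SD and 100% = vehicle minus unstimulated blank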
# Target sequence (P51787 whole entry, looked up): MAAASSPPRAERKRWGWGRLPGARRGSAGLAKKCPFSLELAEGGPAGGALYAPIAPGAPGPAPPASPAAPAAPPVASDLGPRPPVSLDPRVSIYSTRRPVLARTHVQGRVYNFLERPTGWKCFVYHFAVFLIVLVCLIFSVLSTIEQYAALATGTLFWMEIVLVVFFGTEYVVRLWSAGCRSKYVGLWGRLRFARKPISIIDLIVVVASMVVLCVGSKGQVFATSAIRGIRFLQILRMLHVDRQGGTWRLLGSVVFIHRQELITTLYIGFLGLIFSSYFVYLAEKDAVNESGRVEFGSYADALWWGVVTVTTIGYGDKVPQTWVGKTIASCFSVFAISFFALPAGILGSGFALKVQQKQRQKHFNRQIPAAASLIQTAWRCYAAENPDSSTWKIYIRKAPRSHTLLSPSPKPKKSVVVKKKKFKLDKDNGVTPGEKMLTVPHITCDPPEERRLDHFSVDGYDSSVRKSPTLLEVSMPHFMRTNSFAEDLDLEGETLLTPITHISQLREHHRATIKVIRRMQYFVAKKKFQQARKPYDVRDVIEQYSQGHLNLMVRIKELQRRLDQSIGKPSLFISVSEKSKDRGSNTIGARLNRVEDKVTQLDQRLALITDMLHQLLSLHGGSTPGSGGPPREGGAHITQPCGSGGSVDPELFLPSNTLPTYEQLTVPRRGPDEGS
# KCNQ2 pot confirm = rat KCNQ2 channel potentiator confirmation. potentiation, less the hit threshold, % at 10 µM. shares compounds with KCNQ2 enhance. actives 68% (n = 1,200). AID 2287. CHO-KCNQ2 cells, FluxOR thallium flux fluorescence;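 active means fluorescence ratio rising 3 SD or more over the vehicle control mean in both replicates, plus primary screen hit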;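 further: peak minus minimum thallium fluorescence divided by baseline after K/Tl stimulus; 0% = vehicle mean plus 3 SD and 100% = vehicle minus unstimulated blank difference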
# Kir21 spec = tests whether KCNQ2 potentiators also affect mouse Kir2.1. actives 2% (n = 1,200). shares compounds with KCNQ2 enhance. HEK293 Kir2.1, FluxOR thallium flux fluorescence. AID 2345. activity over 3SD threshold, % at 10 µM;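 active means fluorescence ratio rise of at least 3 SD above the vehicle-control mean, seen in both replicates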;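 further: 0% = vehicle mean plus 3 SD and 100% = vehicle minus no-stimulus blank window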
# KCNQ2 W236L pot = potentiates the retigabine-insensitive rat KCNQ2 W236L mutant channel | shares compounds with KCNQ2 enhance | actives 10% (n = 940) | CHO KCNQ2-W236L, automated patch clamp current | current increase over 3SD of negative controls (%), stronger effect = higher value, % at 25 µM;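 active means current increase at least 3 SD of the untreated controls above them in both duplicate recordings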
# An asterisk follows results filed as active; i = inactive; · = no result given. In the library only some 1.6% were active in any assay of this set; here they are far more common.
SMILES,KCNQ2 enhance,KCNQ2 inh,Kir21 confirm,HEK293 ctr,others
CC1CCCC(C)N1C(=O)COC(=O)c1cc(-c2cccs2)nn1-c1ccccc1 (configuration not stated),·,i,·,·,
Cc1c(S(=O)(=O)Nc2ccc(Oc3ccccc3)cc2)c(=O)n(C)c(=O)n1C,·,i,·,·,
CCOC(=S)NC(=O)c1sc2ccccc2c1Cl,21*,i,i,356%*,CHO-K1 ctr=-2;KCNQ1 sel pot=-6;KCNQ2 pot confirm=62*;Kir21 spec=-37;KCNQ2 W236L pot=i
CC1=CC(C)(C)N(C(=O)CNC2CCCCC2)c2cc(C)ccc21,·,i,50%*,i,
Cc1ccc(NC(=O)CNC(=O)c2cccs2)nc1,·,i,·,·,
CC1(C)NC(=O)N(CC(O)CN(c2ccccc2)S(=O)(=O)c2ccc([N+](=O)[O-])cc2)C1=O (configuration not stated),·,i,·,·,
C=CCn1c(=O)c(C(=O)Nc2ccc(C)cc2)c(O)c2ccccc21,·,i,·,·,
Cc1ccc(C)c(NC(=S)N(Cc2ccco2)C(C)c2cccs2)c1 (configuration not stated),·,i,·,·,
Cc1ccc(NC(=O)C(C)OC(=O)Cc2c[nH]c3ccccc23)cc1 (configuration not stated),0.34,i,52%*,i,
CS(=O)(=O)N(CC(=O)Nc1ccc(F)cc1F)C1CCCCC1,0.06,i,·,·,
O=C(Nc1cccc(F)c1)c1ccc(S(=O)(=O)N2CCCCC2)cc1,0.75,i,·,·,
CC(C)CN(C(=O)COC(=O)Cc1n[nH]c(=O)c2ccccc12)C1CCS(=O)(=O)C1 (configuration not stated),·,i,·,·,
O=C(NC(=S)Nc1ccccc1Cl)c1ccco1,11*,i,i,154%*,CHO-K1 ctr=-15;KCNQ1 sel pot=-17;KCNQ2 pot confirm=4.7*;Kir21 spec=-30;KCNQ2 W236L pot=i
O=C(NCCCN1CCOCC1)c1ccc(CSc2ccc(Cl)cc2)cc1,0.59,i,62%*,i,
O=C(NNC(=O)c1ccc(Cl)c(Cl)c1)c1cccnc1,·,i,·,·,
CC(C)c1ccc(OCC(O)CNC(C)c2ccccc2)cc1 (configuration not stated),2.2,i,28%*,i,
CCCn1c(SCC(=O)N2CCN(C(C)=O)CC2)nc2sc3c(c2c1=O)CCC3,6.1*,i,i,290%*,CHO-K1 ctr=15*;KCNQ1 sel pot=-16;KCNQ2 pot confirm=24*;Kir21 spec=-40;KCNQ2 W236L pot=i
Cn1c(Cc2cccs2)nnc1SCC(=O)Nc1ccccc1F,·,i,·,·,
CCOc1cccc(CN(C)CC2CCCN(CCc3ccc(Cl)cc3)C2)c1O (configuration not stated),·,i,48%*,i,
CC(C)CCNC(=O)C1CCN(S(=O)(=O)c2ccc3c(c2)CC(C)N3C(=O)C2CCC2)CC1 (configuration not stated),0.37,i,·,·,
Cc1cccc(NC(=O)CSc2ncnc3sc(C)c(C)c23)n1,0.74,i,·,·,
O=C(Nc1ccc(Cl)cc1F)C1CCN(S(=O)(=O)c2cccc3nonc23)CC1,1.1,i,·,·,
CCCNC(=O)NNC(=O)c1ccc(F)cc1,·,i,·,·,
CC1(C)CC(=O)C(C(c2ccc(F)cc2)C2C(=O)CC(C)(C)CC2=O)C(=O)C1,·,i,·,·,
CC(=O)c1c(C)[nH]c(-c2ccccc2)nc1=S,6*,i,i,168%*,CHO-K1 ctr=41*;KCNQ1 sel pot=-4;KCNQ2 pot confirm=-2;Kir21 spec=-24;KCNQ2 W236L pot=i
Cc1ccc(Cl)c(OCCCCN(C)Cc2ccccc2)c1,·,i,20%*,i,
Cc1cc(C)c(NC(=O)C(C)c2cccc(C(=O)c3ccccc3)c2)c(C)c1 (configuration not stated),23*,i,i,i,CHO-K1 ctr=54*;KCNQ1 sel pot=-9;KCNQ2 pot confirm=54*;Kir21 spec=-31;KCNQ2 W236L pot=i
